# CCT chaperon mod: modulators of cytosolic chaperonin (CCT/TRiC) activity; 0.3% of 360,000 active; activity change, % (concentration not given with the values), hits read low; purified chaperonin ATPase assay, HTRF ADP detection, 30 min; AID 651819; in the data active = activity change below about -30%
#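 First, chaperonin was dispensed at 40 nM or 20 nM final depending on batch activity. Next, compounds were pinned at 76 uM and ATP added at 10 uM. After 30 min at 37 °C, ADP detection reagents ran 30 min at ambient temperature.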
# CtBP-E1A inh: inhibitors of CtBP/E1A interaction. 0.49% of 340,000 active. AlphaScreen GST-E1A/His-CtBP binding, 1536-well; active compounds read low. AID 651724. activity change, % (no concentration beside the values)
#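 Homogeneous bead-based format: GST-tagged E1A captured on glutathione donor beads, His-tagged CtBP on nickel acceptor beads; compounds precede bead addition by 2 h at 37 °C.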
# pAkt inh: inhibitors of Akt phosphorylation | Neuro2A IGF-stimulated pAkt S473 HTRF, 20 min; active compounds read low | AID 651550 | activity change, % for hits at 50 µM | 0.32% of 360,000 active; in the data active = activity change below about -80%; inconclusive = mostly about -51% to -80%
#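 Single-point screen (50 µM final compound) in Neuro2A cells stimulated 20 min with 6 nM IGF at 37 deg C. After lysis, Ser473-phosphorylated Akt read by HTRF (ex 330 nm, em 615/665 nm) as the 665/615 ratio.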
# Six1-Eya2 blk: Six1/Eya2 interaction inhibition; Q15475+O00167; AlphaScreen GST-Six1/His-Eya2 binding, biochemical; active compounds read low; activity change, % (test concentration not listed); 0.56% of 360,000 active; AID 651725
# Target sequence (O00167 whole entry, looked up): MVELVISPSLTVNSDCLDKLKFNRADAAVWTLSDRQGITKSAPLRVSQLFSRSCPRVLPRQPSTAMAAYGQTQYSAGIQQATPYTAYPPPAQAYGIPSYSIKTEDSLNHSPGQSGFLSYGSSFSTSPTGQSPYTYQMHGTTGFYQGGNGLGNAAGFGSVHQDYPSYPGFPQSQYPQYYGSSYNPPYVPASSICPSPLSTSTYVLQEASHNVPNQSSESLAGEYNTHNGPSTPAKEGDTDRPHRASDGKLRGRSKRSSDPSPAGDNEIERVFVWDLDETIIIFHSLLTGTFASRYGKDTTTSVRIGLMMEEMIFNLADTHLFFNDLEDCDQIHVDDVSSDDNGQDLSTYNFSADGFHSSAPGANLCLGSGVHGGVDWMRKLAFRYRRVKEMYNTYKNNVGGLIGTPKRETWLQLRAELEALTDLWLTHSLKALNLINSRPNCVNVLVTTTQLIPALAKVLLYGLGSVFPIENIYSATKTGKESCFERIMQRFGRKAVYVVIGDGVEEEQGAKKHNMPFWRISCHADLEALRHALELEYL
# Target sequence (Q15475 whole entry, looked up): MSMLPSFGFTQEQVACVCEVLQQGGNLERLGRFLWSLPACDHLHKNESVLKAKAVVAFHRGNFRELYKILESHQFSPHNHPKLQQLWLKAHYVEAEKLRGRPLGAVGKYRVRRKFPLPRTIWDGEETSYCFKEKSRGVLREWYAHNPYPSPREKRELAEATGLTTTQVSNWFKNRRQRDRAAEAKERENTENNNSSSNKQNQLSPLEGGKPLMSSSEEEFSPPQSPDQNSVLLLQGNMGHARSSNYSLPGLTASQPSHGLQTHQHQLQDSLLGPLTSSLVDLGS
#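 Homogeneous AlphaScreen proximity assay pairing GST-Six1 with His-tagged Eya2 (added as 5X mix: 250 nM and 500 nM) in 50 mM Tris pH 8.0, 300 mM NaCl, 1 mM TCEP. Glutathione donor and nickel acceptor beads; 1 h, 37 °C, dark.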
# The depositor's hits bear a star; i = inactive; ? = inconclusive; . = not tested or not shown. The list is not random: actives were taken first. Their share in the collection is about 1.2%. Rule as the data show it, unless noted: active = activity change below about -65%; inconclusive = mostly about -30% to -63%; inactive = weaker than that. % is scaled to controls: 0 for no effect and ±100 for the full control effect.
SMILES,CCT chaperon mod,CtBP-E1A inh,pAkt inh,Six1-Eya2 blk
S=c1[nH]nc(-c2ccccc2)n1CC1CCCO1 (stereo not given),0,1,-99%*,10
COc1ccc(C(=O)Nc2nc(-c3ccccn3)cs2)cc1S(=O)(=O)N1CCOCC1,-1,.,i,-93*
COc1ccc(CCNC(=O)Nc2nc(CN)cs2)cc1OC,1,?,i,?
COc1ccc(CCNc2cc(=O)[nH]c(N)n2)cc1,-4,-80*,i,-69*
COc1cccc(/C=N/NC(=O)c2cnccn2)c1O,-2,-65*,i,-92*
c1ccc2[nH]c(NC3=NCCC3)nc2c1,-98*,-15,i,-10
COc1ccc(S(=O)(=O)/N=C2\C=C(Nc3ccc(O)cc3)C(=O)c3ccccc32)cc1,1,-88*,i,?
COCCCNC(=O)CCC(=O)NNc1nc2ccccc2c2nc(C)nn12,-1,.,i,0
O=[N+]([O-])c1ccc(NN=Cc2ccccc2O)nc1,0,-79*,i,-78*
O=C(CCCC(=O)OCC(F)(F)C(F)F)Nc1ccccc1F,0,0,i,18
O=C(Nc1ncc2c(n1)-c1ccccc1CC2)c1ccccc1,0,-3,i,3
COc1ccc(C(=O)NC2CCCc3ccccc32)cc1OC1CCN(C(C)=O)CC1 (stereo not given),-1,-4,i,2
Cc1nnc(Sc2cc(NCCO)c([N+](=O)[O-])c3nonc23)s1,-58*,-11,i,?
CC1(C)COC(c2cc([N+](=O)[O-])ccc2Cl)=N1,-2,3,i,4
Clc1nc(-c2ccccn2)nc2scc(-c3ccccc3)c12,2,-9,i,-73*
CC(C)Sc1nc2c(cnn2-c2ccc(F)cc2)c(=O)[nH]1,-3,-21,i,5
O=C(COC(=O)c1cnccn1)c1cccc([N+](=O)[O-])c1,0,.,i,19
COc1ccc(N2CCN(CCCNC(=O)CN3CCN(Cc4ccccc4C)C3=O)CC2)cc1,0,-25,-111%*,-22
Cc1nc2ncccn2c1-c1csc(Nc2ccc(O)cc2)n1,-1,-90*,i,-87*
O=C(CCCC(=O)N/N=C\c1ccccn1)N/N=C\c1ccccn1,0,-5,i,2
CC(=O)Nc1ccc(NC(=O)CSc2nnc(-c3cccs3)n2C)cc1,-3,0,i,-2
COc1cccc(-c2cnc3c(NC(C)=O)cc(-c4ccc(C(=O)NC5CC5)cc4)cn23)c1,-35*,-16,i,-10
COc1cc(/C=N/N(C)C2=NS(=O)(=O)c3ccccc32)cc(OC)c1OC,0,-92*,i,-83*
CN(C)c1ccc(N/C=C/C(=O)C(C)(C)C)cc1,-3,?,-114%*,?
Cc1ccc(CCNS(=O)(=O)c2cnc[nH]2)cc1,-39*,6,i,4
SMILES,CCT chaperon mod,CtBP-E1A inh,pAkt inh,Six1-Eya2 blk
Cc1c(NC=C(C#N)C#N)c(=O)n(-c2ccccc2)n1C,1,14,i,-1
Cc1nn(S(=O)(=O)c2ccc(F)cc2)c(C)c1S(=O)(=O)N1CCCCC1,-6,4,i,8
O=C(Nc1nnc(SCc2ccccc2)s1)c1cccc([N+](=O)[O-])c1,-2,-11,i,5
Cn1c(=O)c2c(ncn2CC(=O)N/N=C/C(Br)=C/c2ccccc2)n(C)c1=O,-2,-18,i,0
CCCC(=O)Nc1sc(C)c(C)c1C#N,3,0,i,0
COc1ccccc1/C=C/C(=O)NCC(=O)N/N=C/c1ccccc1,-7,-11,i,4
CC(=O)c1c(C)[nH]c(C(=O)NCCc2ccccc2)c1C,-5,4,-117%*,7
CC(=O)N1CCN(C2=NC(=O)/C(=C/c3ccc(OS(=O)(=O)c4ccccc4)cc3)S2)CC1,-79*,1,i,3
COc1cc(CCNc2ccc3nnc(-c4ccccc4)n3n2)cc(OC)c1OC,-5,-90*,i,-80*
COc1ccc(-c2nsc(SCC(=O)Nc3cc(C)on3)n2)cc1,-2,1,-81%*,5
O=S(=O)(Nc1nccs1)c1ccc(NCc2cc(Br)cc(Br)c2O)cc1,3,.,i,-90*
COc1ccc(-c2c(C)[nH]n3c(=O)c(Cc4ccccc4)c(C)nc23)cc1OC,2,?,i,-67*
N#Cc1ccccc1NC(=O)CSc1nnc(-c2ccncc2)o1,-1,.,i,3
CCN(CC)c1ccc(C(=S)NCc2ccccc2)cc1,1,.,i,-9
Cc1cc2oc(=O)cc(Cn3ncc(Cl)c(Cl)c3=O)c2cc1Cl,-48*,3,i,15
COc1ccc(NC(=O)NCCCCc2ccccc2)c(OC)c1,0,0,i,-4
CCCS(=O)(=O)NC(=O)C1(C)CCCN(C(=O)Cc2ccc3ccccc3c2)C1 (stereo not given),-2,7,i,-9
NC(=O)C1CCN(CC(=O)Nc2ccccc2Sc2ccc(Cl)cc2)CC1,-4,-8,i,-9
COc1ccc(-c2nc(-c3cccs3)c(-c3cccs3)[nH]2)cc1OC,2,-73*,i,?
O=C(COC(=O)c1cnc(Cl)c(Cl)c1)Nc1ccc(S(=O)(=O)N2CCCC2)cc1,-2,?,i,-77*
Cc1nn(CC(=O)N2CCc3ccccc3C2)c(C)c1Cl,-80*,.,.,2
Cc1nc2c(-c3ccc(Cl)cc3)c(C)[nH]n2c(=O)c1Cc1ccccc1,2,-82*,i,-76*
O=C(Cc1cccs1)NCc1cccs1,-1,11,i,4
O=C1/C(=C\c2cc([N+](=O)[O-])ccc2O)SC(=S)N1Cc1ccc(Cl)cc1,-1,.,i,-18
COc1ccc(CCNc2nc(-c3ccncc3)cs2)cc1OC,-4,-20,i,-11
CC(=NNC(=S)N1CCCCCC1)c1cccc2cccnc12,0,-90*,i,?
Oc1c(CN2CCCCC2)cc(COCc2ccccc2)c2cccnc12,2,-3,i,-85*
CCCCN(C(=O)Cc1ccc(S(=O)(=O)N2CCOCC2)s1)c1c(N)n(CC(C)C)c(=O)[nH]c1=O,-3,-8,i,9
CNc1c(C(=O)O)ccc2c1C(=O)c1ccccc1C2=O,0,0,i,-15
COc1cccc(NC(=O)c2ccccc2-c2nc(-c3ccc(Cl)cc3)no2)c1,3,2,-109%*,13

# Screening results: PubChem, National Center for Advancing Translational Sciences (NCATS)
